KinaseGlo FLuc: blocks Kinase-Glo luciferase, a counter-screen artifact; Potency, µM (titrated, usually from 38.3 µM), inactives show at the top dose activity change, negative = inhibition, usual class: inhibitors; Q27757; actives 0.28% (n = 200,000); AID 1379; Kinase-Glo luciferase, ATP luminescence, 8 min; note: % is set by controls: 0 for no effect and ±100 for the full control effect; nearly all actives have a fitted effect of over 60% in size
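Compound is pinned into ATP-containing buffer (10 uM ATP, imidazole pH 7.2, 7 mM MgCl2). Kinase-Glo luciferase reagent is then added. Light output is recorded following an 8-min room-temperature incubation.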
ELG1 genotoxic: genotoxicity induction in ELG1-luciferase HEK293T cells. Potency, µM (doses to about 46 µM), inactives show at the top dose activity change, positive = activation, actives largely listed as activators. HEK293T ELG1-luciferase reporter, luminescence, 16 h. actives 1.3% (n = 330,000); note: % of control where 0% means no effect; nearly all actives have a fitted effect of over 60% in size
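16 hr compound incubation (37 °C, 5% CO2) of HEK293T cells carrying luciferase-tagged ELG1; luciferase then measured by ONE-Glo luminescence after 30 min at RT.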
SMN2 splice up: increases expression of the SMN2 splice variant | actives 2.8% (n = 210,000) | Potency, µM (titrated, usually from 46.1 µM), for the others: top-dose activity change, positive = activation, actives largely listed as activators | HEK293 SMN2-luciferase splicing reporter, luminescence, 30-36 h; note: % of control where 0% means no effect; nearly all actives have a fitted effect of over 55% in size
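qHTS luciferase splicing reporter: luminescence rises when SMN2 exon 7 is included in transfected HEK293 cells. Compound exposure lasted 30-36 h at 37C, with 4.5 mM final sodium butyrate as control, followed by a ONE-Glo read.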
NPC1 promoter act: activators of NPC1 promoter | Huh7 NPC1 promoter luciferase reporter, 24 h | Potency, µM (highest dose often 9.22 µM), for the others: at the top dose activation, hits mostly activators | actives 2.4% (n = 320,000) | AID 485313; note: % of control where 0% means no effect; nearly all actives have a fitted effect of over 60% in size
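NPC1 promoter–luciferase Huh7 cells; 24 h compound; luminescence.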
FLuc modulator: inhibits or activates purified firefly luciferase, miR-21 counter-screen; actives 6.9% (n = 360,000); P08659; purified FLuc, Km substrates, luminescence inhibition; Potency, µM (top dose mostly 57.5 µM), inactives show at the highest dose activity change, negative = inhibition, usual class: inhibitors;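 note: plate controls were vehicle for no effect and reference inhibitor for full effect; nearly all actives have a fitted effect of over 55% in size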
Target sequence (P08659 whole entry, looked up): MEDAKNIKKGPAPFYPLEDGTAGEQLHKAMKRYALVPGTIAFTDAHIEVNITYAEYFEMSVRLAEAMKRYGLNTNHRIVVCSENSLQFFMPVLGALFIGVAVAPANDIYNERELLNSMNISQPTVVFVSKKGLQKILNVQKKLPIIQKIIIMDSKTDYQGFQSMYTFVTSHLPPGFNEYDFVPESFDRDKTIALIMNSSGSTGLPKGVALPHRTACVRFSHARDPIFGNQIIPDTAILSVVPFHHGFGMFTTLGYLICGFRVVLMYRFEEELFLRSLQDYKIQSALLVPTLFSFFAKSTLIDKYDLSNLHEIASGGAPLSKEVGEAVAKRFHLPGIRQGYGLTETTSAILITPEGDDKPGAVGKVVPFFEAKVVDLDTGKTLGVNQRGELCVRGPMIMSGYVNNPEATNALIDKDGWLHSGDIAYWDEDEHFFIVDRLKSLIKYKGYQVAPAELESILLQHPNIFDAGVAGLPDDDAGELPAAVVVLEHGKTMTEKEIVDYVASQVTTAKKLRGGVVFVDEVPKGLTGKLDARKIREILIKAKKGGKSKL
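Purified P. pyralis luciferase (10nM final) with 10uM D-luciferin and 10uM ATP (Km levels) in 50mM Tris acetate pH 7.5, 10mM Mg acetate, 0.01% Tween-20, 0.05% BSA; qHTS 6-point titration, ~60 µM downward; luminescence read.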
Rab9 prom act: activators of Rab9 promoter; Huh7 Rab9 promoter-luciferase reporter, luminescence, 24 h; actives 2.8% (n = 320,000); Potency, µM (top dose mostly 9.22 µM), inactives show at the top dose activation, negative = inhibition, hits mostly activators; note: % of control where 0% means no effect; nearly all actives have a fitted effect of over 60% in size
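Steps: seed 1500 Huh7 Rab9-luc cells per well, rest 2 h at 37 °C; add compound in DMSO; incubate 24 h; add luciferase reagent, 10 min ambient; read luminescence.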
* hit, by the source's call; ? = inconclusive; . = no result shown; ! = not confirmed by another sample; [ ] = another dose, or the depositor's remark. Most compounds without a hit are left out; they make up all but 7.5% or so of the library. Calls come from the whole dose curve; as a rule, active = well fitted curve in the direction sought with a large enough effect; inconclusive = small, poorly fitted or top-dose-only effect, or another doubt; inactive = no such curve, though single readings can be large; an effect the other way counts as inactive or inconclusive. Potency is the fitted concentration of half-maximal effect.

SMILES	KinaseGlo FLuc	ELG1 genotoxic	SMN2 splice up	NPC1 promoter act	FLuc modulator	Rab9 prom act
Cc1cccc(NC(=O)c2ccc3ccccc3n2)c1C	-7%	?	13µM*	?	0.85µM*	?
Cc1cccc(N2CCN(S(=O)(=O)c3csc(C(N)=O)c3)CC2)c1C	.	.	.	.	-11%	.
Nc1ncnc2c1nc(Br)n2[C@@H]1O[C@H]2COP(=O)(O)O[C@@H]2[C@@H]1O	.	.	-17%	.	.	.
COc1cccc([C@@H]2Oc3ccc(OC)cc3C(=O)[C@H]2O)c1	3%	7.3µM*	5µM*	?	-23%	?
COc1ccc(C(=O)Nc2ccccc2C(=O)Nc2ccccn2)cc1	.	15%	.	?	6µM*	?
CC(C)C[C@@H](CC(=O)N[C@@H](CCC(=O)O)CC(=O)O)NC(=O)[C@@H]1CCCC[C@H]1NC(=O)C[C@H](CCCN)NC(=O)C[C@H](Cc1ccccc1)NC(=O)[C@@H]1CNCC[C@H]1N	-2%	.	4%	.	.	.
Cc1[nH]n(-c2ccc(Br)cc2)c(=O)c1/C=N/NC(=O)c1ccccc1	.	?	.	-22%	2.1µM*	-36%
COc1ccc(Nc2cc(C(=O)NCCCN(C)Cc3ccccc3)c3ccccc3n2)c(OC)c1	.	.	.	.	-17%	.
CCOC(=O)CNC1CC(=O)N(c2ccc(Br)cc2)C1=O (stereo not drawn)	.	6%	.	-5%	-2%	-1%
COc1ccc(Nc2nc3ccccc3c(=O)[nH]2)cc1	.	5%	.	-5%	-19%	4%
O=c1c2cc(-c3ccccc3)sc2ncn1-n1cccc1	-7%	?	?	1.8µM*	-18%	1.8µM*
O=C(c1ccccc1)c1cnc(-c2ccccc2)s1	-25%	2.1µM*	13µM*	0.5µM*	1.2µM*	0.32µM*
O=C1c2c(O)ccc(O)c2C(=O)c2c(NCCNCCO)ccc(NCCNCCO)c21	13µM*!	-59%	-94%	-35%[46.1 µM]	19µM*	-44%[46.1 µM]
CCN(CC)C(=O)c1cc2c(=O)n3ccccc3nc2s1	-5%	16µM*	?	24%	?	29%
COc1ccc(-c2nn(-c3ccccc3)cc2/C=C/C(=O)N2CCOCC2)cc1OC	0%	-1%	11%	0%	24µM*	-2%
O=C(OCC(=O)c1c[nH]c2ccccc12)c1ccc(Br)o1	-5%	6%	.	4%	17µM*	11%
COc1ccc(/C=C/C(=O)c2ccc(C)c([N+](=O)[O-])c2)cc1O	-1%	9%	2%	1%	4.8µM*	-4%
O=C1CCCC(O)=C1N=Nc1ccc(Cl)c(Cl)c1	-8%	5%	-4%	-1%	?	4%
COc1ccc(Cl)cc1N(CC(=O)N1CCCCCC1)S(C)(=O)=O	.	-1%	.	-5%	-2%	0%
Cc1cc(C=C2C(=O)c3ccccc3C2=O)c(C)n1-c1ccc(C(=O)O)cc1	.	7%	.	2%	19µM*	-2%
O=C(O)CNc1ncccc1[N+](=O)[O-]	-1%	0%	3%	2%	0%	2%
COc1ccc(-c2csc(NC(=O)CSc3nc(SC)ns3)n2)cc1	-1%	?	22µM*	?	?	26%
CC1CCCCN1C(=O)COC(=O)c1ccc2ccccc2n1 (stereo not drawn)	.	1%	.	-8%	8.5µM*	-4%
CCCCC(=O)OCC(=O)Nc1ccc(C)c(F)c1	1%	2%	-13%	1%	17µM*	-8%
CCC(CCC(C)C1CCC2C3CC=C4CC(OC(C)=O)CC[C@@]4(C)C3CC[C@@]12C)C(C)C (stereo partly drawn)	-1%	.	-4%	.	.	.
SMILES	KinaseGlo FLuc	ELG1 genotoxic	SMN2 splice up	NPC1 promoter act	FLuc modulator	Rab9 prom act
O=C(Nc1ccc(F)c(Cl)c1)c1cccnc1	.	10%	.	7%	2%	8%
COc1ccccc1C(=O)NC(=S)N1CCc2ccccc21	2%	5%	6%	1%	-20%	0%
CCOc1ccc(N=C2NC(=O)S/C2=C\c2ccc(Cl)cc2)cc1	-2%	0%	9%	0%	2%	-3%
CC1(C)CCC[C@]2(C)C3CC(=O)O[C@@]3(C)CC[C@H]12 (stereo partly drawn)	2%	.	.	.	.	.
Cc1cccc(NC(=O)CSc2nc(=O)n(Cc3cccnc3)c3c2CCC3)c1C	.	.	.	.	-5%	.
Cc1ccccc1N1CCN(C2CCCN(C(=O)CCn3cnnn3)C2)CC1 (stereo not drawn)	.	1%	.	-1%	1%	0%
COc1ccc(C(=O)N/N=C/c2sc(=O)n(Cc3cccc(C(=O)O)c3)c2Cl)cc1	.	1%	.	1%	27µM*	5%
O=S(=O)(c1ccccc1)n1ccc(-c2cnc(-c3ccccc3)s2)n1	-7%	?	46%	?	15µM*	?
Cc1cc(Br)ccc1NC(=O)C1CCN(S(=O)(=O)c2ccc(Br)s2)CC1	.	.	2%	.	1%	.
Cc1ccc(OCC(=O)OC(C)CN2CCCCC2)cc1 (stereo not drawn)	.	-3%	.	0%	-3%	7%
Cc1cc(NC(=O)CSc2nc3c(sc4ccccc43)c(=O)n2CCCN2CCOCC2)n[nH]1	2%	7%	35µM*	5%	3%	-20%
Cc1cccc(C(=O)Nc2sc3c(c2C(=O)N2CCCCC2)CCC(C)C3)c1 (stereo not drawn)	.	.	-11%	.	?	.
C=CCn1c2ccccc2n2nc(C)c(=O)nc12	2%	1%	6%	-6%	0%	1%
CC(=O)C(/C=N/c1cc(-c2ccc(C)cc2)nn1-c1ccccc1)=C(\C)O	-13%	?	?	4µM*	?	4µM*
Cc1ccc2cc(CN(c3cccc(C)c3C)S(=O)(=O)c3ccccc3)c(=O)[nH]c2c1	.	-10%	.	-3%	0%	-5%
CCOc1cc(C(=O)NCc2ccc3c(c2)CCN3C(=O)CC)cc(OCC)c1OCC	.	.	-2%	.	-19%	.
CC(=O)c1ccc(OC(=O)/C=C/c2ccccc2)cc1	.	2%	.	-3%	2.7µM*	-2%
O=[N+]([O-])c1ccc(N2CCSCC2)cc1	-10%	4%	.	-1%	-2%	1%
CCN(CC)C(=O)CSc1nnc2sc3ccccc3n12	0%	1%	3%	-2%	1%	-3%
COC(=O)N(C)c1nc2ccccc2s1	-3%	?	-7%	13%	24µM*	28%
COc1ccccc1/C=N\Nc1ccccc1[N+](=O)[O-]	.	9.2µM*	.	?	1.9µM*	2µM*
C=CC[C@H](CC(=O)OC(C)(C)C)C(=O)OC[C@@H]1CCCN1C(=O)[C@@H](CC=C)CC(=O)NCCO	.	2%	.	.	.	.
COc1ccc(-n2ccn(CC(=O)Nc3ccc(C)cc3C)c(=O)c2=O)cc1	.	.	.	.	-6%	.
CSc1ccc(/C=C(/NC(=O)c2ccccc2)C(=O)NCCN2CCOCC2)cc1	.	-1%	.	-2%	6%	-5%
CSc1cccc(NC(=O)COc2ccccc2)c1	-3%	4%	5%	11%	17µM*	1%
CC(=O)N/N=C\c1cccc(OC/C=C/c2ccccc2)c1	.	?	.	0.4µM*	11µM*	0.45µM*

Source: PubChem BioAssay
